Screening results as filed in PubChem BioAssay.
USP30 inh: inhibitors of human USP30 deubiquitinase. Ubiquitin carboxyl-terminal hydrolase 30 (Homo sapiens), Q70CQ3. purified USP30, Ub-rhodamine cleavage fluorescence. inhibition, % at 25 µM. actives 5.3% (n = 47,000). AID 1645860, 2021
USP10 inh: inhibitors of human USP10 deubiquitinase; Ubiquitin carboxyl-terminal hydrolase 10 (Homo sapiens), Q14694; purified USP10, Ub-rhodamine fluorescence, 60 min; inhibition, % at 20 µM; actives 1.1% (n = 47,000)
Target sequence (Q14694 whole entry, looked up): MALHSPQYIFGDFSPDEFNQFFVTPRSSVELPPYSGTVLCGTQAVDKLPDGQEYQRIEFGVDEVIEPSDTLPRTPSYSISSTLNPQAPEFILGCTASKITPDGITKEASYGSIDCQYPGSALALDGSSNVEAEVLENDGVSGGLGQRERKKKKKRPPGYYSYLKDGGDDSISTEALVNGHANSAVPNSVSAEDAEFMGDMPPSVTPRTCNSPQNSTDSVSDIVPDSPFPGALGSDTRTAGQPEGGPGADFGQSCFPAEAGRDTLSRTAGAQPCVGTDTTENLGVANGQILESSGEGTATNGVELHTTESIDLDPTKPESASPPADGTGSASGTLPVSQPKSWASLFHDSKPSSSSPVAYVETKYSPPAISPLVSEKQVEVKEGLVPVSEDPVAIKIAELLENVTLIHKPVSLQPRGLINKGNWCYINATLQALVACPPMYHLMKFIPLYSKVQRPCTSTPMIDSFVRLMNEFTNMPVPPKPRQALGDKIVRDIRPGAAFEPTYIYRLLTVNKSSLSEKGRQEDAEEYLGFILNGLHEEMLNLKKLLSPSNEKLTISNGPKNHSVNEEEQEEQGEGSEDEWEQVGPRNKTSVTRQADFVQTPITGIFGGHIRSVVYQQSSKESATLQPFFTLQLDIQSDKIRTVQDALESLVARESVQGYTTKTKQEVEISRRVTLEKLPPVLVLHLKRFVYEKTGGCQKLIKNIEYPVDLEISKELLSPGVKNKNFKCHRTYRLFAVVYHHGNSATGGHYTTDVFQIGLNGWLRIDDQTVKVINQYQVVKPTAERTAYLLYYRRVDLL
OTUD3 inh: inhibitors of human OTUD3 deubiquitinase; OTU domain-containing protein 3 (Homo sapiens), Q5T2D3; purified OTUD3, Ub-rhodamine fluorescence, 2 h; inhibition, % at 25 µM; actives 0.7% (n = 47,000); AID 1645858, 2021
USP17 block: inhibitors of human USP17 deubiquitinase. Ubiquitin carboxyl-terminal hydrolase 17-like protein 5 (Homo sapiens), A8MUK1. purified USP17, Ub-rhodamine cleavage fluorescence, 3 h. inhibition, % at 50 µM. actives 6.5% (n = 47,000). AID 1645855, 2021
USP8 inh: inhibitors of human USP8 deubiquitinase; inhibition, % at 20 µM; purified USP8, Ub-rhodamine cleavage fluorescence, 30 min; actives 4.2% (n = 47,000); Ubiquitin carboxyl-terminal hydrolase 8 (Homo sapiens), P40818; AID 1645853, 2021
USP28 block: inhibitors of human USP28 deubiquitinase; purified USP28, Ub-rhodamine cleavage fluorescence, 30 min; inhibition, % at 25 µM; actives 3% (n = 47,000); AID 1645857, 2021
Of the large screens only hits and unclear results are named; the others gave an inactive call. This is a sample that favours compounds with a hit; in the whole collection about 13% have one here. No stated cut-off is given here; in the data, active means inhibition above about 30%; inactive means the rest.

COc1ccc2c(c1)CCc1c-2n[nH]c1C(=O)N1CCN(c2ccccn2)CC1	none
CC(C)Cn1c(=O)c2nscc2n(CC(=O)NCc2ccccc2)c1=O	USP8 inh 39
Cc1noc(C)c1CN1CCC2(CC(Nc3ncc(F)cn3)CO2)C1 (centres undefined)	none
CCn1ncc(CN(C)C(=O)Nc2ccc(Cl)cc2)c1C	USP30 inh 31.7
CCC(=O)N1CCc2cc(C(=O)Nc3ccccc3OC)ccc21	USP28 block 43
COc1ccc(NS(=O)(=O)c2ccc(NC(=O)Nc3ccc(Cl)cc3)cc2)cc1	USP17 block 56.1, USP28 block 42.0
COc1ccc(CN(C(=O)c2cc3ccccc3oc2=O)c2ccccn2)cc1OC	none
CCOC(=O)CNC(=O)N1CCCCCC1c1cccs1 (centres undefined)	none
COc1ccccc1Nc1ncc(C(=O)NCCc2ccc(Cl)cc2)c2ccccc12	USP17 block 80.9, USP8 inh 37.3
O=C(NC1CCCC1)c1ccc(-c2ccc(S(=O)(=O)NCc3ccccc3)cc2)cc1	USP30 inh 41.0, USP8 inh 45.0
O=C(Nc1cccnc1)C1CCN(c2ccc([N+](=O)[O-])cn2)CC1	none
CC(C)Oc1ccc(C(=O)Nc2cccc(S(=O)(=O)N3CCCC3)c2)cc1	USP28 block 63.0
Cc1ccc2nc(CCc3ccc(NS(=O)(=O)c4cccc(Cl)c4C)cc3)[nH]c2c1	USP28 block 52.0
COc1ccc(CCNC(=O)CSc2nnc(CNC(=O)COc3ccc(Cl)cc3)o2)cc1OC	USP30 inh 34, USP17 block 46
COc1c2c(cc3c1C(CC(=O)c1c(O)c(OC)c4occc4c1OC)[N+](C)(C)CC3)OCO2 (centres undefined)	USP30 inh 39
Cc1ccc(C)c(N(CC(=O)Nc2ccc3c(c2)OCCO3)S(=O)(=O)c2ccccc2)c1	USP30 inh 30
COc1ccc2c(c1)CCCC21NC(=O)N(Cc2ccccc2C#N)C1=O (centres undefined)	none
O=C(Cn1cnc2sc3c(c2c1=O)CCC3)NCCC1=CCCCC1	USP8 inh 78
Cc1ccc(NC(=O)C2CCN(C(=O)c3cc(-c4ccncc4)n[nH]3)CC2)cc1Cl	USP30 inh 63.1, OTUD3 inh 38.5, USP17 block 62.7, USP28 block 37.0
Cc1nn(-c2ccc(F)cc2)c(C)c1S(=O)(=O)N1CCN(c2ccccn2)CC1	USP30 inh 38
c1ccc(CNc2nnc(-c3nc(C4CC4)no3)c3ccccc23)cc1	none (no result: USP30 inh, USP28 block)
Cc1ccc(Cl)cc1N1CCN(CC2C(=O)O[C@@]34[C@H]2CC[C@@H](C)[C@@H]3CC[C@@]2(C)O[C@@H]42)CC1 (some centres undefined)	none
COc1ccccc1N(C)S(=O)(=O)c1ccc(C(=O)NCCc2ccc(F)cc2)cc1	none
O=C(NCCc1nc2ccccc2[nH]1)c1[nH]nc2c1CCc1ccccc1-2	USP30 inh 45
COc1cccc(N2CCN(C(=O)CCNS(=O)(=O)c3ccc4c(c3)CCN4C(C)=O)CC2)c1	none
Cc1nn2c(CNC(=O)c3c(F)cccc3Cl)c(C)nc2s1	none
O=C(Cc1cccc2ccccc12)Nc1nc2ccc(Br)cc2s1	none
O=S(=O)(c1ccccc1)N1CCCCCC1C1CCN(c2ncccn2)CC1 (centres undefined)	none
Cc1ccc(Nc2nc(-c3ccncc3)nc3ccccc23)cc1	none
c1ccc2c(N3CCCC3)nnc(-c3nc(C4CC4)no3)c2c1	none
COc1ccc(-n2nnc(C(=O)Nc3cccc(Cl)c3)c2C)cc1	none
Cc1ccc(NC(=O)c2cc3c(s2)CCC3)cc1	USP17 block 49, USP8 inh 49, USP28 block 37
COc1cc2c(cc1CN1CCCC[C@@H]3[C@H]1CCN3C(C)=O)CCC2	none
Cc1nc2ccc(C(=O)Nc3cccc(C(=O)NC4CC4)c3)cc2nc1C	none
CCOc1ccc(CNC(=O)CCC(=O)Nc2ccc3nc(N4CCCCC4)cc(C)c3c2)cc1	none
Cc1sc(-c2ccc(Cl)nc2)nc1OC(=O)c1ccc(F)cc1F	USP30 inh 44.5, USP17 block 53.3
COc1c2c(cc3c1C(C(=O)Nc1ccc(C)c(C)c1)N(C)CC3)OCO2 (centres undefined)	none
COc1ccc(CNC(=O)CCn2c(=O)c3sccc3n(Cc3ccccc3C#N)c2=O)cc1	USP30 inh 56, USP17 block 55
Nc1ccc2oc(-c3cccc(-c4nc5cc(N)ccc5o4)n3)nc2c1	USP30 inh 68, USP10 inh 37, OTUD3 inh 40, USP17 block 53, USP8 inh 73, USP28 block 48
O=C(Nc1ccccn1)c1noc2c1CCc1sccc1-2	USP17 block 37, USP8 inh 88
O=C(Nc1ccccc1F)c1nc(-c2cnccn2)no1	none (no result: USP17 block)
Cc1ccnc(NC(=O)c2ccn(COc3ccc(F)cc3)n2)c1	USP30 inh 40.0
O=C(Cn1ccc2ccn(Cc3ccccc3)c2c1=O)NC1CCCC1	USP17 block 38.7
Cc1ccc(NC(=O)CC2C(=O)N(Cc3cccnc3)c3nc4ccccc4n32)c(C)c1 (centres undefined)	USP17 block 39
N#Cc1cccc(CN2C[C@H](OCc3ccccn3)[C@H]3COC[C@H]32)c1	none
O=C(Cn1ccc2ccc(Br)cc21)NCc1ccc2c(c1)OCO2	none
Cc1ccccc1OCCC(=O)NC(c1ccccc1)c1ccccc1	USP17 block 32
COC[C@H]1C[C@@H]2CN(S(=O)(=O)c3cccc(OC)c3)C(C)[C@H]1N2C (some centres undefined)	none
COc1ccc(CCNC(=O)Cn2c(=O)c3sccc3n(Cc3ccccc3C#N)c2=O)cc1OC	none
COc1ccccc1Oc1ncc(-c2ccc(Cl)cc2)cc1C#N	none
Cc1cccc(C(=O)N2CCc3c(c(-c4nc(-c5ccccc5)no4)nn3C)C2)c1	none
Cc1ccc2c(c1)C(=O)N(CC(=O)N1CCC(C(N)=O)CC1)CC1(CCOCC1)O2	none
O=C(Cc1cccc2ccccc12)N1CCC(Cc2ccccc2)CC1	USP30 inh 44
CCn1nccc1CN(C)C(=O)c1cc(C2CC2)nc2c1c(C)nn2C(C)C	none
COc1ccc(-c2nn(-c3ccccc3)c3[nH]c(=O)c(CNc4ccc5c(c4)OCCO5)cc23)cc1OC	USP17 block 44, USP8 inh 78
O=C(c1ccccc1)c1ccc(NCC2COc3ccccc3O2)c([N+](=O)[O-])c1 (centres undefined)	none
Cc1c(Cl)cccc1NC(=O)CC1COc2ccccc2NC1=O (centres undefined)	none
CCc1nc2ccc(C(=O)Nc3nc(-c4ccc5c(c4)CCN5S(=O)(=O)c4ccccc4)c(C)s3)cc2nc1CC	USP17 block 32
O=C(/C=C/c1ccc(F)cc1)Nc1ccc2c(c1)OCCO2	USP28 block 86
Cc1c(Cl)cccc1NS(=O)(=O)c1ccc(N2CCCCS2(=O)=O)cc1	USP30 inh 39.9
